MOR-DOR inv ag: mu-delta opioid heterodimer inverse agonism. AID 504357. P35372+P41143. inhibition, % at 9.3 µM. cell-based MOR-DOR heterodimer luminescence. 0.21% of 340,000 active; in the data active = inhibition above about 22%, passing the limit was not always enough;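 note: 0% = cells with DMSO and 100% = wells without cells with DMSO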
HTR5A ag ctr: counter-screen for OPRM1-OPRD1 agonists: human HTR5A agonism; HTR5A agonist assay, luminescence, cell-based; 0.61% of 340,000 active; activation, % at 9.3 µM; AID 504692; in the data active = activation mostly above about 9.5%, no sharp cut-off; inactive = mostly below about 7.6%;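 note: 0% = cells with vehicle only and 100% = reference agonist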
Target sequence (P47898 whole entry, looked up): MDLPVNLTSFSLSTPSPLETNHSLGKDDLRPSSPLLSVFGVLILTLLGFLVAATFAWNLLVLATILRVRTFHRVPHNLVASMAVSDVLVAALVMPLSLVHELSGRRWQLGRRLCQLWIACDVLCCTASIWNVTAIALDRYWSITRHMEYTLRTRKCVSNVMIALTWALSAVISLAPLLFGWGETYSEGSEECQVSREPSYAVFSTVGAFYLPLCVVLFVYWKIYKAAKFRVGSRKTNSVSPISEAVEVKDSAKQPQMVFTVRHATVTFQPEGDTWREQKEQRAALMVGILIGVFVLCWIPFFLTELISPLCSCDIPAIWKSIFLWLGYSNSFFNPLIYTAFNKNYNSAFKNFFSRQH
HTR5A inv ctr: inverse agonist of human HTR5A in OPRM1-OPRD1 counter-screen. HTR5A cell line, luminescence, inverse agonism. inhibition, % at 9.3 µM. P47898. AID 504634. 0.083% of 340,000 active; in the data active = inhibition mostly above about 23%, no sharp cut-off; inactive = mostly below about 18%;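 note: 0% = cells with DMSO and 100% = no-cell wells with DMSO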
OPRM1-OPRD1 ag: OPRM1-OPRD1 heterodimerization agonism; activation, % at 9.3 µM; AID 504326; P35372+P41143; 0.3% of 340,000 active; cells, luminescence; in the data active = activation above about 18%;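 note: 0% = vehicle-treated cells and 100% = reference agonist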
* = called active by the depositor; i = inactive. Compounds with a hit are over-represented: about 1.1% of the library has one in this group of screens.

SMILES	MOR-DOR inv ag	HTR5A ag ctr	HTR5A inv ctr	OPRM1-OPRD1 ag
COc1ccc(-n2c(Cn3c(=O)sc4ccccc43)nnc2SC)cc1	-0.3	11.8*	-32.6	0.1
COc1cc2ccccc2cc1C(=O)OCC(=O)N(CC(C)C)c1c(N)n(Cc2ccccc2)c(=O)[nH]c1=O	-1.0	-0.6	1.9	0.1
COc1ccc(C2/C(=C(\O)c3ccc4c(c3)OCCO4)C(=O)C(=O)N2CCCn2ccnc2)cc1 (stereo not given)	16.7	11.2*	-1.8	-3.3
COc1cccc(CNC(=O)C2CCN(c3nnc(N4CCCC4=O)s3)CC2)c1	4.7	12.9*	-7.6	-0.8
Cc1cc(Br)ccc1NC(=O)CNC(=O)CNc1cccc([N+](=O)[O-])c1	-6.3	10.1	-25.7	1.6
CS(=O)(=O)c1ccc(C(=O)OCc2nnc(-c3ccc(Cl)cc3)o2)cc1[N+](=O)[O-]	-15.5	10.4*	-28.8	3.2
O=C(CC1C=CCC1)Nc1ccccc1 (stereo not given)	1.8	-0.4	1.8	-0.3
CCn1c2ccccc2c(=O)c2ccccc21	3.3	2.5	12.5	-0.7
COc1ccc(OCC(O)CNC(=O)Nc2cccc3ccccc23)cc1 (stereo not given)	13.0	-2.5	-39.3	-2.6
Cc1cc(-c2nn(-c3ccccc3F)cc2CN2CCC(C(N)=O)CC2)c(C)s1	3.1	-1.1	4.4	-0.6
Cc1nn(-c2ccccc2)c(Cl)c1CN(C(=O)CCl)c1cccc2ccccc12	-271.4	39.8*	-19.5	52.4*
CS(=O)(=O)c1sc(C#N)c2c1C(=O)CC(c1ccccc1)C2 (stereo not given)	35.5*	-6.8	13.7	-7.0
Cn1c(-c2ccccc2)c(C(=O)CCl)c2ccccc21	-232.8	44.5*	-123.1	42.2*
O=C(OCc1nnc(-c2ccc(Cl)cc2)o1)c1ccc(O)cc1	9.6	3.7	-10.0	-1.9
CC(=O)n1cc(N(C(=O)CCl)c2ccccc2)c2ccccc21	-333.7	56.7*	4.9	65.2*
COc1cccc(/C=C/c2nc(C#N)c(NCC(C)C)o2)c1	-8.8	12.3*	-46.3	1.8
COc1ccc(/C=C2/SC(=S)N(CCCC(=O)N3CCN(C)CC3)C2=O)cc1	1.7	-2.8	7.1	-0.4
O=S1(=O)N=C(c2ccccc2)C=C(c2ccccc2)N1	17.1	-0.9	3.3	-3.5
COc1ccc(/C=C2/SC(=S)N(CCC(=O)N3CCN(C)CC3)C2=O)cc1	-22.1	13.6*	-19.9	3.1
COc1ccccc1NC(=O)CS(=O)(=O)c1cccc2nsnc12	8.7	12.0*	33.6	-1.9
CCC(CC)C(=O)c1c[nH]c(C(=O)NCCc2ccccn2)c1	-1.6	12.9*	-1.4	0.4
Cc1nnc(-c2ccccc2)nc1N(C)C	8.3	10.9*	10.4	-1.6
NC(=O)c1ccc(-c2nnc(Nc3ccc(S(N)(=O)=O)cc3)c3ccccc23)cc1	7.2	-0.6	2.2	-1.6
O=C(CN1C(=O)/C(=C/c2ccccc2)SC1=S)NC1C=CS(=O)(=O)C1 (stereo not given)	7.1	12.5*	-16.1	-1.3
COc1ccc(CNC(=O)[C@@H](NC(=O)C2CCN(C(=O)[C@@H](N)CCSC)CC2)C(C)C)cc1	8.4	1.6	1.2	-1.7
SMILES	MOR-DOR inv ag	HTR5A ag ctr	HTR5A inv ctr	OPRM1-OPRD1 ag
O=C(COc1ccccc1Cl)Nc1ccc(NC(=O)c2ccco2)cc1	14.1	-0.6	1.6	-2.6
Cc1cccnc1CN1CCN(Cc2nc(C(c3ccccc3)c3ccccc3)no2)CC1	1.3	-0.5	-13.5	-0.3
COc1ccc(NS(=O)(=O)c2cccc(C(=O)NCC(c3ccccc3OC)N3CCCC3)c2)cc1 (stereo not given)	3.4	1.6	-21.3	-0.5
CCOc1cc(CNc2ccc(O)cc2)cc(Br)c1OCc1ccccc1F	-70.5	9.1	-25.4	12.5
COC(=O)c1ccc(SCC(=O)NC2CCCC2)c([N+](=O)[O-])c1	8.7	-0.5	1.8	-1.6
Cc1nc(S(=O)(=O)c2ccc(Cl)cc2)c(N(C)C)o1	18.9	-0.6	2.1	-3.6
CCOc1cc(C(c2c(C)[nH][nH]c2=O)c2c(C)[nH][nH]c2=O)ccc1OCc1ccc([N+](=O)[O-])cc1	0.9	11.5*	-55.4	-0.2
CC(=O)CCc1ccc(OCC(=O)Nc2cccc(S(=O)(=O)N(C)c3ccccc3)c2)cc1	-8.7	0.7	-24.9	1.4
O=S(=O)(c1ccc(Cl)cc1)N(CCCN1CCOCC1)Cc1cccs1	13.3	10.6*	5.8	-2.5
COc1ccc(NC(=O)CCOc2ccccc2)cc1	5.8	0.3	-1.0	-1.0
O=C1[C@H](Oc2ccccc2)[C@@H](c2ccccc2)N1c1ccncc1	18.2	9.4*	-34.3	-3.7
COc1ccc(S(=O)(=O)NCc2cc(-c3ccccc3Cl)no2)cc1	0.0	-0.9	2.4	0.0
CC1CCCN(C(=O)COC(=O)C2=COCCO2)C1 (stereo not given)	-0.5	-0.1	0.6	0.1
CCC(C)Sc1ccc(-c2nc3ccc(C)cn3c2NCc2ccccc2)cc1OC (stereo not given)	-46.0	11.1*	-33.0	8.2
CCCCC(=O)Nc1sc2c(c1C(=O)OCC)CCC(C=O)=C2Cl	-5.2	12.3*	3.8	0.9
C[C@H](CO)N1C[C@H](C)[C@@H](CN(C)S(=O)(=O)c2cn(C)cn2)Oc2ccc(NC(=O)Cc3ccccc3)cc2C1=O	13.7	0.6	9.5	-2.4
COCc1c(C(=O)NC(C)c2ccc(S(N)(=O)=O)cc2)oc2ccccc12 (stereo not given)	9.2	1.2	10.9	-1.8
COc1cc(N=Nc2ccc(C)cc2S(N)(=O)=O)c(C)cc1N	12.0	9.8*	-35.0	-2.3
CC(=O)n1cc(N(C(=O)CCl)c2ccc([N+](=O)[O-])cc2)c2ccccc21	-101.4	27.4*	-3.9	19.8*
CCOC(=O)CCCC(=O)N1CCOCCOCCOCC1	15.1	2.5	-18.6	-3.1
CCOc1ccc(CCNC(=O)COC(=O)c2c(C)nn(-c3ccccc3)c2C)cc1OCC	12.0	-2.5	21.1	-2.3
O=C(Nc1cc(Sc2ccccn2)cc([N+](=O)[O-])c1)c1ccc(Cl)cc1	-133.6	19.0*	-22.1	29.0*
CCCC(=O)C1=C(O)C(C(=O)OC)C(C)(C)CC1=Nc1cccc2ccccc12 (stereo not given)	-25.6	10.3*	-26.9	4.5
Cc1cc(-c2nn(-c3ccccc3F)cc2CNCCc2cnc[nH]2)c(C)s1	i	-3.1	-8.8	143.6*
O=C1CNC(=S)N1C(CO)c1ccccc1 (stereo not given)	8.0	-0.6	2.2	-1.4
SMILES	MOR-DOR inv ag	HTR5A ag ctr	HTR5A inv ctr	OPRM1-OPRD1 ag
Clc1ccc2c(N/N=C/c3cccc(Br)c3)ccnc2c1	-34.6	9.2	-10.7	6.4
Cc1ccc2nc(C)cc(C(=O)OCC(=O)c3ccc(Cl)c([N+](=O)[O-])c3)c2c1	79.3*	-8.9	40.6*	-19.1
Cc1ccc2oc(/N=C(\N)NC(=O)C3CC3)nc2c1	-8.0	5.8	-15.2	1.6
COc1ccccc1C(=O)NC(=O)COC(=O)CN1C(=O)NC(C)(C)C1=O	6.6	1.9	6.5	-1.0
CC(OC(=O)CNS(=O)(=O)c1ccc(C#N)cc1)C(=O)Nc1ccc(Cl)cn1 (stereo not given)	8.5	10.6*	2.0	-1.3
Cc1cccc(N(C)C(=O)COc2cc(=O)n(C)c3ccccc23)c1	4.1	11.1*	-30.8	-0.8
CCN(CC)CCCN(Cc1cc2cc3c(cc2[nH]c1=O)OCO3)C(=S)NC	-4.8	10.8*	-40.2	1.0
Cc1ccc(OCCSc2nc3ccccc3n2CC(=O)O)cc1C	0.5	-1.1	4.0	-0.1
